# A selection: hits, their analogues and other compounds. The true share with any hit is near 2.1%.
# ugtP null kill – compounds lethal to S. aureus RN4220 ugtP deletion mutant; OD600 growth, 16 h; growth inhibition, % (no concentration beside the values); 0.54% of 330,000 active; in the data active means growth inhibition above about 68%
# PrP UTR inh – inhibition of PrP 5' UTR reporter expression; cell-based PrP 5' UTR mRNA reporter, plate reader; inhibition, % (concentration not given with the values); 0.35% of 340,000 active; in the data active means inhibition above about 52%
# CCHF vOTU inh – blocks the CCHF virus ovarian tumor domain protease; inhibition, % at 11.5 µM; 0.55% of 370,000 active; CCHFV vOTU protease, Pep-AMC fluorescence; in the data active means inhibition above about 30%
# RN4220 kill – kills Staphylococcus aureus RN4220; S. aureus RN4220 growth, OD600, 16 h; inhibition, % (concentration not given with the values); 0.33% of 330,000 active; AID 1259311; in the data active means inhibition above about 85%
# PrPC surface inh – reduces human prion protein on the cell surface | 0.43% of 370,000 active | inhibition, % at 13.8 µM | cell surface PrPC, TR-FRET read-out; in the data active means inhibition above about 24%
# PfHsp40 yeast – rescue of PfHsp40-mediated yeast toxicity; S. cerevisiae expressing PfHsp40, growth rescue, ATP luminescence; growth rescue, % at 12.5 µM; 0.68% of 340,000 active; AID 504582; in the data active means growth rescue above about 28%, passing the limit was not always enough; inconclusive means no clear call, values can overlap the other calls;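 further: yeast W303a lacking pdr1 and pdr3 grown in galactose medium; growth measured after three days at 30 °C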
# PrPC TRFRET cf – confirmation of inhibitors of cell surface human prion protein. cell surface PrPC level, TR-FRET. AID 743200. shares compounds with PrPC surface inh. inhibition, % at 13.8 µM. 65% of 1,500 active; in the data active means inhibition above about 25%
# LD9 tox – kills or reduces viability of LD9 cells in PrPc counter-screen; 29% of 1,500 active; LD9 cells cytotoxicity, luminescence viability; AID 743201; shares compounds with PrPC surface inh; inhibition, % at 13.8 µM; in the data active means inhibition above about 9.5%
# A number is an active result; . = inactive; ? = inconclusive; / = no result shown.
SMILES,ugtP null kill,PrP UTR inh,CCHF vOTU inh,RN4220 kill,PrPC surface inh,PfHsp40 yeast,PrPC TRFRET cf,LD9 tox
CCC1(CC)C(=O)C2=C3C(CC(C(=O)OC)CC(C(=O)OC)C31)n1c(=O)n(C)c(=O)n1C2C (stereo not drawn),.,/,/,.,/,/,/,/
O=C(c1ccc(C(F)(F)F)cc1)C1CCCN(Cc2ccncc2)C1 (stereo not drawn),.,.,.,.,28.5,.,.,11.5
CCOC(=O)C(C)Sc1nc(-c2cccs2)ccc1C#N (stereo not drawn),.,.,.,.,28,.,43,.
CC(C)c1nc(SCC(=O)Nc2ccc(N3CCOCC3)cc2)c2ccccc2n1,.,.,.,.,33.4,25.4,52.5,.
O=C(Nc1ccc2c(c1)OCO2)c1ccc2sc([C@@H]3O[C@H](CO)[C@@H](O)[C@H]3O)nc2c1,/,/,.,/,25.5,/,.,.
COc1ccc(C(=O)Nc2cccc(C(=O)NCc3ccco3)c2)cc1,.,.,.,.,27.1,.,.,.
NC(CCc1ccccc1)c1csc(NC(=O)Nc2ccccc2Oc2ccccc2)n1 (stereo not drawn),/,/,.,/,49.6,/,33.9,.
Nn1c(SCc2cccc3ccccc23)nnc1-c1n[nH]c2c1CCC2,/,/,.,/,.,/,/,/
NC(=O)NN=Cc1c(F)c(F)c(F)c(F)c1F,.,/,/,.,/,/,/,/
C=CCCC(Cc1ccc(F)cc1)C(=O)OC(CNC(=O)C(CC=C)CC(=O)N(CCO)Cc1ccccc1)c1ccccc1 (stereo not drawn),.,/,/,.,/,/,/,/
O=C(NN=Cc1cc([N+](=O)[O-])cc(Br)c1O)C12CC3CCC(CC(C3)C1)C2,.,/,/,.,/,/,/,/
COc1cccc2sc(N(CCCN(C)C)C(=O)c3ccc(S(=O)(=O)N4CCc5ccccc5C4)cc3)nc12,.,.,.,.,.,.,/,/
Cc1ccc(C(=O)Nc2nc(C(C)(C)C)cs2)s1,.,.,.,.,43.0,.,42.1,.
CCC1C(Nc2ccccc2)CC2CCN3C(=O)CCCC1C23 (stereo not drawn),.,/,/,.,/,/,/,/
N#C/C(=N/Nc1ccc(OC(F)(F)F)cc1)C(N)=S,/,.,.,/,26.1,.,38.4,27.6
CCOC(=O)[C@]12Cc3cc(OC)ccc3[C@H]1N(C1CCCCC1)C(=O)c1cc(OC)ccc12,/,/,.,/,.,/,/,/
COc1ccc(N(C(C)C(=O)N2CCCC2)S(C)(=O)=O)cc1 (stereo not drawn),.,.,.,.,49.7,.,.,.
C=CCn1c(SCC(C)=O)nc2scc(-c3ccco3)c2c1=O,.,.,.,.,.,.,/,/
COc1ccc2nc(NC(=O)c3cccs3)sc2c1,.,/,.,.,27.0,/,.,.
C=CCSc1nc(N)c(C#N)c(-c2ccccc2)c1C#N,.,.,.,.,51.1,.,.,.
Cc1ccc(O)c(-c2cc(-c3cccc(F)c3)n[nH]2)c1,.,.,.,.,.,?,/,/
CC(=NNC(=O)CCCOc1ccc(Cl)cc1Cl)c1ccc(C)o1,.,/,/,.,/,/,/,/
CC(C)(C)c1csc(NC(=O)c2ccc(Cl)s2)n1,.,.,.,.,40.3,.,44.9,.
Cc1ccccc1-c1n[nH]c(=S)o1,.,.,.,.,63.1,.,71.8,.
O=C(NN(c1ccccc1)c1ccccc1)c1ccc([N+](=O)[O-])o1,.,.,.,.,.,.,/,/
SMILES,ugtP null kill,PrP UTR inh,CCHF vOTU inh,RN4220 kill,PrPC surface inh,PfHsp40 yeast,PrPC TRFRET cf,LD9 tox
O=c1oc(-c2ccccc2)nc2sc3c(c12)CCC3,.,.,.,.,.,.,/,/
O=C(O)Cc1sc(NN=Cc2ccncc2)nc1-c1ccccc1,.,/,/,.,/,/,/,/
Cn1c(N2CCC(C(N)=O)CC2)nc2c1c(=O)n(Cc1ccc(Br)cc1)c(=O)n2C,.,.,.,.,25.9,.,28.8,.
O=[N+]([O-])c1cccc(C(=Nc2ccccc2)NO)c1,.,.,.,.,.,.,/,/
O=[N+]([O-])c1cc(C=Nn2cnnc2)ccc1N1CCCC1,.,/,/,.,/,/,/,/
Nc1nc2n(n1)C(=O)CC(c1ccc(Cl)cc1)N2 (stereo not drawn),/,.,.,/,.,.,/,/
O=C1C=C(c2cccc(CO)c2)CC(c2ccc(F)cc2)C1 (stereo not drawn),.,/,/,.,/,/,/,/
CCOC(=O)C(O)C(O)c1cccc(C(O)C(O)C(=O)OCC)c1 (stereo not drawn),.,/,/,.,/,/,/,/
COc1cc(/C=C2/C(=O)N(c3ccc(Br)cc3)N=C2C)cc(OC)c1OC,.,.,/,.,/,.,/,/
CC(=NNC(=O)c1cc(C)nc2ccccc12)c1ccccn1,.,/,/,.,/,/,/,/
NC(=O)C1=C[C@@H](c2coc3ccccc3c2=O)C[C@@H](OCc2ccc(CO)cc2)O1,/,.,.,/,40.3,.,30.7,.
CCOC(=O)Nc1nc(-c2ccccc2)c(C(=O)c2ccc(Cl)cc2)s1,.,.,.,.,25.1,.,.,9.6
O=C(NN=Cc1ccccc1Cl)C1CC1,.,/,/,.,/,/,/,/
CN1CC(C(=O)N[C@]2(C)O[C@@]3(O)C4CCCN4C(=O)C(Cc4ccccc4)N3C2=O)CC2c3cccc4[nH]cc(c34)CC21 (stereo partly drawn),.,/,/,.,/,/,/,/
CC(=O)c1cnc(Nc2cccc(Cl)c2Cl)s1,.,.,.,.,26.3,.,.,.
Cc1nn(Cc2ccc(Cl)c(Cl)c2)c(C)c1NC(=O)c1cc(CC(C)C)on1,.,.,.,.,49,.,51,.
CCCN(c1ccc(OCC)cc1)S(=O)(=O)c1ccc2c(c1)NC(=O)CO2,.,.,.,.,55.1,.,56.5,.
CC#CCOC(=O)c1c(C)nc2sc3c(c2c1N)CCC(O)C3 (stereo not drawn),.,.,.,.,42.0,.,27.4,11.6
CCOc1ccccc1N=C1SCC(C)N1C(=O)C1CCN(c2ncnc3sc(C)c(C)c23)CC1 (stereo not drawn),.,.,.,.,39.5,.,55.8,.
COc1ccc(N(C)S(=O)(=O)c2cccc(C(=O)OC(C(=O)Nc3cc(C)cc(C)c3)c3ccccc3)c2)cc1 (stereo not drawn),.,.,.,.,25.6,.,.,.
COc1cc2nc(CN3CC=C(c4ccccc4)CC3)[nH]c(=O)c2cc1OC,.,.,.,.,24.5,.,47.0,25.1
O=C(NN=Cc1ccco1)c1cc(-c2cccc(Br)c2)nc2ccccc12,.,/,/,.,/,/,/,/
N#Cc1c(-c2ccco2)nc(SCC(=O)Nc2cccc(Cl)c2)[nH]c1=O,.,.,.,.,77.7,.,112.9,.
COc1cc(/C=C2/SC(=S)N(CC(=O)O)C2=O)ccc1OC(=O)c1cccs1,.,.,.,.,.,.,/,/
COC(=O)C1=C(c2cc3ccccc3s2)CC2CCC1N2C(=O)N1CCCCC1 (stereo not drawn),.,/,/,.,/,/,/,/
